The values that follow come from PubChem BioAssay (NCATS).

Experiment [1] can be described thus: NCATS anti-infectives library activity on HEK293 viability as a counter-qHTS vs the C. elegans viability qHTS (AID 1745854).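 Also: HEK293 cells exposed to compounds for 24 hr before the viability read; % is scaled to controls: 0 for no effect and ±100 for the full control effect.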 An outline of the steps:
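Compound titrations (final up to 41.7 uM) were incubated with HEK293 cells for 24 hr at 37C under 5% CO2. Viable cells were quantified with CellTiter-Glo after 10 min at ambient temperature.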
A general note: qHTS replaces the single test concentration by a dilution series.

Experiment [2] addresses Glutathione peroxidase 1 (Homo sapiens) (UniProt P07203). The experiment in a line: Primary qHTS Assay for Inhibitors of Recombinant Selenoprotein Glutathione Peroxidase 1 (GPX1) (AID 1845191). Also: nearly all actives have a fitted effect of over 65% in size. The essentials:
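GPX1 10 nM, GR 100 nM, GSH 1 mM, NADPH 0.5 mM, CHP 0.5 mM (final). 30-min cpd preincubation, RT. Ex340/Em450 read t=0, t=15 min.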

The target in experiment [3] is Phospholipid hydroperoxide glutathione peroxidase GPX4 (Homo sapiens) (UniProt P36969). Description: Primary qHTS Assay for Inhibitors of Recombinant Selenoprotein Glutathione Peroxidase 4 (GPX4) (AID 1845192). Also: nearly all actives have a fitted effect of over 65% in size. An outline of the steps:
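qHTS, GR-coupled: GPX4 200 nM + cpd 30 min RT → GSH 1 mM, NADPH 0.5 mM, GR 100 nM → CHP 0.5 mM start; fluor 340/450 at t0 and t15 min; no-enzyme wells as control.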

Experiment [4] in a line: qHTS drug screen for cell cycle checkpoint inhibitors in PARPi-resistant BRCA-mutant ovarian cancer cell lines. (AID 1963452; calls by dose curve). To be noted: PEO1/OlaR viability, CellTiter-Glo luminescence, 96 h, stronger effect = lower value. An outline of the steps:
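PEO1, PEO4 and PEO1/OlaR ovarian cancer cells, 600 per well, exposed 96 h at 37C to a dilution series. Viability read by CellTiter-Glo luminescence, normalized to DMSO and empty wells; activity summarized as Z-AUC.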

Experiment [5] is described as follows: NCATS anti-infectives library activity on the primary C. elegans qHTS viability assay (AID 1745855; calls by dose curve; also: potency is read from the fitted curve at half-maximal effect). The essentials: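 Titration-based screen in worms: eggs hatched overnight in M9, L1 larvae fed TOP10 capsules in S medium with compound, incubated 21 °C for 7 days; fluorescent objects gated by size and intensity at days 0, 3 and 7.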

Results filed as inconclusive are left out. The source made the active and inactive calls. Unless noted, calls follow the shape of the dose curve; as a rule, active = well fitted curve in the direction sought with a large enough effect; inconclusive = small, poorly fitted or top-dose-only effect, or another doubt; inactive = no such curve, though single readings can be large; an effect the other way counts as inactive or inconclusive.

Glutathione peroxidase 1 (Homo sapiens), sequence (P07203 whole entry, looked up): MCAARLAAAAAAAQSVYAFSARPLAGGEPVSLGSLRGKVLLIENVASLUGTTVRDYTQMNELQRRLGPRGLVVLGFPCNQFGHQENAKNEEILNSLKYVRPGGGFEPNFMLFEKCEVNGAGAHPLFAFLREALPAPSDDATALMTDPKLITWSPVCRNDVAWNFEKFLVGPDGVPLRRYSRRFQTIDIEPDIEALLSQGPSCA
Phospholipid hydroperoxide glutathione peroxidase GPX4 (Homo sapiens), sequence (P36969 whole entry, looked up): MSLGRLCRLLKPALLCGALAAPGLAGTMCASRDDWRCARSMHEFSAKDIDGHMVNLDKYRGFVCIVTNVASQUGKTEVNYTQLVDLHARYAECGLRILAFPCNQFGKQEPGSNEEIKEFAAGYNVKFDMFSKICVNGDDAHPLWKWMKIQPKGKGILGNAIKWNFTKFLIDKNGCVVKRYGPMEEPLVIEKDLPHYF

Turning to `CC[C@@]1([C@@H]2O[C@@H]([C@H]3O[C@@](O)(CO)[C@H](C)C[C@@H]3C)C[C@@H]2C)CC[C@H]([C@]2(C)CCC3(C[C@H](O)[C@@H](C)[C@@H]([C@@H](C)[C@@H](OC)[C@H](C)C(=O)O)O3)O2)O1` (stereo partly drawn), in experiment [1], the activity change, negative = cytotoxicity was -29.3% [at 3.71 µM] (inactive). Moreover, the Potency entry in experiment [2] and in experiment [3] was “inactive” throughout. The Z-AUC in experiment [4] is -0.884 (inactive); in experiment [4] (measured here: PEO1 parental Z-AUC), -0.753; in experiment [4] (measured here: PEO4 Z-AUC) it was -1.58.
Regarding `CC(C)CN(C[C@@H](O)[C@H](Cc1ccccc1)NC(=O)[C@@H](NC(=O)CNCc1cccc(F)c1)C(C)(C)C)S(=O)(=O)c1cccc(N)c1`, the Potency entry in experiment [1] and in experiment [5] was “inactive” each time.
On to `O=c1ccn2c(n1)O[C@H]1[C@H](O)[C@@H](CO)O[C@H]12`, for which the Potency result in experiment [1] and in experiment [5] was “inactive” each time.
With `O=C(O)[C@H]1C2CCC(CC2)[C@@H]1Nc1nc(-c2c[nH]c3ncc(F)cc23)ncc1F`, the Potency entry in experiment [1] and in experiment [5] was “inactive” in each case.
Take `CCOC(=O)NCCCC(=O)NCCc1ccccc1`: the Potency entry in experiment [1] and in experiment [5] was “inactive” each time.
In the case of `CCCCCCCCCCCCCCCc1cccc(O)c1C(=O)O`, the Potency result in experiment [1] and in experiment [5] was “inactive” each time.
`C=C[C@@H]1C[C@]1(NC(=O)[C@@H]1C[C@@H](Oc2ncc(OC)c3ccc(Cl)cc23)CN1C(=O)[C@@H](NC(=O)OC(C)(C)C)C(C)(C)C)C(=O)NS(=O)(=O)C1CC1`: the Potency result in experiment [1] and in experiment [2] was “inactive” in each case. In addition, the Potency in experiment [5] was 20.5 µM (active).
`CC(C)C[C@H](NC(=O)[C@H]1O[C@@H]1C(=O)O)C(=O)NCCCCN=C(N)N`: the Potency entry in experiment [1] and in experiment [2] was “inactive” in each case.
Regarding `C[C@@]1(F)[C@H](O)[C@@H](CO)O[C@H]1n1ccc(=O)[nH]c1=O`, the Potency result in experiment [1] and in experiment [5] was “inactive” throughout.
